Experimental findings from article PMC8222333, “AsCas12a ultra nuclease facilitates the rapid generation of therapeutic cell medicines” are described below.

Sequences and labels used below:
B1: GGCA (dsDNA)
DNA 1: GCTATCTAGTGCTCAGTACGCACTGGGCAAGGAAACTTCTGGCAGGACCAGGTCATGAGATCGGAAGAGCACACGTCTGAACTCCAGTCA
DNA 2: TGACTGGAGTTCAGACGTGTGCTCTTCCGATCTCATGACCTGGTCCTGCCAGAAGTTTCCTTGCCCAGTGCGTACTGAGCACTAGATAGC
RNA: AAUUUCUACUCUUGUAGAUAGGAAACUUCUGGCAGGACC
B2: GTAG (dsDNA)
DNA 1: GCTATCTAGTGCTCAGTACGCACTGGTAGAGGAAACTTCTGGCAGGACCAGGTCATGAGATCGGAAGAGCACACGTCTGAACTCCAGTCA
DNA 2: TGACTGGAGTTCAGACGTGTGCTCTTCCGATCTCATGACCTGGTCCTGCCAGAAGTTTCCTCTACCAGTGCGTACTGAGCACTAGATAGC
RNA: AAUUUCUACUCUUGUAGAUAGGAAACUUCUGGCAGGACC
B3: TAAG (dsDNA)
DNA 1: GCTATCTAGTGCTCAGTACGCACTGTAAGAGGAAACTTCTGGCAGGACCAGGTCATGAGATCGGAAGAGCACACGTCTGAACTCCAGTCA
DNA 2: TGACTGGAGTTCAGACGTGTGCTCTTCCGATCTCATGACCTGGTCCTGCCAGAAGTTTCCTCTTACAGTGCGTACTGAGCACTAGATAGC
RNA: AAUUUCUACUCUUGUAGAUAGGAAACUUCUGGCAGGACC
B4: GGGT (dsDNA)
DNA 1: GCTATCTAGTGCTCAGTACGCACTGGGGTAGGAAACTTCTGGCAGGACCAGGTCATGAGATCGGAAGAGCACACGTCTGAACTCCAGTCA
DNA 2: TGACTGGAGTTCAGACGTGTGCTCTTCCGATCTCATGACCTGGTCCTGCCAGAAGTTTCCTACCCCAGTGCGTACTGAGCACTAGATAGC
RNA: AAUUUCUACUCUUGUAGAUAGGAAACUUCUGGCAGGACC
B5: GGTG (dsDNA)
DNA 1: GCTATCTAGTGCTCAGTACGCACTGGGTGAGGAAACTTCTGGCAGGACCAGGTCATGAGATCGGAAGAGCACACGTCTGAACTCCAGTCA
DNA 2: TGACTGGAGTTCAGACGTGTGCTCTTCCGATCTCATGACCTGGTCCTGCCAGAAGTTTCCTCACCCAGTGCGTACTGAGCACTAGATAGC
RNA: AAUUUCUACUCUUGUAGAUAGGAAACUUCUGGCAGGACC
B6: TAAC (dsDNA)
DNA 1: GCTATCTAGTGCTCAGTACGCACTGTAACAGGAAACTTCTGGCAGGACCAGGTCATGAGATCGGAAGAGCACACGTCTGAACTCCAGTCA
DNA 2: TGACTGGAGTTCAGACGTGTGCTCTTCCGATCTCATGACCTGGTCCTGCCAGAAGTTTCCTGTTACAGTGCGTACTGAGCACTAGATAGC
RNA: AAUUUCUACUCUUGUAGAUAGGAAACUUCUGGCAGGACC
B7: TAAT (dsDNA)
DNA 1: GCTATCTAGTGCTCAGTACGCACTGTAATAGGAAACTTCTGGCAGGACCAGGTCATGAGATCGGAAGAGCACACGTCTGAACTCCAGTCA
DNA 2: TGACTGGAGTTCAGACGTGTGCTCTTCCGATCTCATGACCTGGTCCTGCCAGAAGTTTCCTATTACAGTGCGTACTGAGCACTAGATAGC
RNA: AAUUUCUACUCUUGUAGAUAGGAAACUUCUGGCAGGACC
B8: GGCC (dsDNA)
DNA 1: GCTATCTAGTGCTCAGTACGCACTGGGCCAGGAAACTTCTGGCAGGACCAGGTCATGAGATCGGAAGAGCACACGTCTGAACTCCAGTCA
DNA 2: TGACTGGAGTTCAGACGTGTGCTCTTCCGATCTCATGACCTGGTCCTGCCAGAAGTTTCCTGGCCCAGTGCGTACTGAGCACTAGATAGC
RNA: AAUUUCUACUCUUGUAGAUAGGAAACUUCUGGCAGGACC
B9: TACA (dsDNA)
DNA 1: GCTATCTAGTGCTCAGTACGCACTGTACAAGGAAACTTCTGGCAGGACCAGGTCATGAGATCGGAAGAGCACACGTCTGAACTCCAGTCA
DNA 2: TGACTGGAGTTCAGACGTGTGCTCTTCCGATCTCATGACCTGGTCCTGCCAGAAGTTTCCTTGTACAGTGCGTACTGAGCACTAGATAGC
RNA: AAUUUCUACUCUUGUAGAUAGGAAACUUCUGGCAGGACC
B10: GTCC (dsDNA)
DNA 1: GCTATCTAGTGCTCAGTACGCACTGGTCCAGGAAACTTCTGGCAGGACCAGGTCATGAGATCGGAAGAGCACACGTCTGAACTCCAGTCA
DNA 2: TGACTGGAGTTCAGACGTGTGCTCTTCCGATCTCATGACCTGGTCCTGCCAGAAGTTTCCTGGACCAGTGCGTACTGAGCACTAGATAGC
RNA: AAUUUCUACUCUUGUAGAUAGGAAACUUCUGGCAGGACC
B11: TAGC (dsDNA)
DNA 1: GCTATCTAGTGCTCAGTACGCACTGTAGCAGGAAACTTCTGGCAGGACCAGGTCATGAGATCGGAAGAGCACACGTCTGAACTCCAGTCA
DNA 2: TGACTGGAGTTCAGACGTGTGCTCTTCCGATCTCATGACCTGGTCCTGCCAGAAGTTTCCTGCTACAGTGCGTACTGAGCACTAGATAGC
RNA: AAUUUCUACUCUUGUAGAUAGGAAACUUCUGGCAGGACC
B12: GGCT (dsDNA)
DNA 1: GCTATCTAGTGCTCAGTACGCACTGGGCTAGGAAACTTCTGGCAGGACCAGGTCATGAGATCGGAAGAGCACACGTCTGAACTCCAGTCA
DNA 2: TGACTGGAGTTCAGACGTGTGCTCTTCCGATCTCATGACCTGGTCCTGCCAGAAGTTTCCTAGCCCAGTGCGTACTGAGCACTAGATAGC
RNA: AAUUUCUACUCUUGUAGAUAGGAAACUUCUGGCAGGACC
B13: GTGG (dsDNA)
DNA 1: GCTATCTAGTGCTCAGTACGCACTGGTGGAGGAAACTTCTGGCAGGACCAGGTCATGAGATCGGAAGAGCACACGTCTGAACTCCAGTCA
DNA 2: TGACTGGAGTTCAGACGTGTGCTCTTCCGATCTCATGACCTGGTCCTGCCAGAAGTTTCCTCCACCAGTGCGTACTGAGCACTAGATAGC
RNA: AAUUUCUACUCUUGUAGAUAGGAAACUUCUGGCAGGACC
B14: GGGC (dsDNA)
DNA 1: GCTATCTAGTGCTCAGTACGCACTGGGGCAGGAAACTTCTGGCAGGACCAGGTCATGAGATCGGAAGAGCACACGTCTGAACTCCAGTCA
DNA 2: TGACTGGAGTTCAGACGTGTGCTCTTCCGATCTCATGACCTGGTCCTGCCAGAAGTTTCCTGCCCCAGTGCGTACTGAGCACTAGATAGC
RNA: AAUUUCUACUCUUGUAGAUAGGAAACUUCUGGCAGGACC
B15: TACC (dsDNA)
DNA 1: GCTATCTAGTGCTCAGTACGCACTGTACCAGGAAACTTCTGGCAGGACCAGGTCATGAGATCGGAAGAGCACACGTCTGAACTCCAGTCA
DNA 2: TGACTGGAGTTCAGACGTGTGCTCTTCCGATCTCATGACCTGGTCCTGCCAGAAGTTTCCTGGTACAGTGCGTACTGAGCACTAGATAGC
RNA: AAUUUCUACUCUUGUAGAUAGGAAACUUCUGGCAGGACC
B16: GTCG (dsDNA)
DNA 1: GCTATCTAGTGCTCAGTACGCACTGGTCGAGGAAACTTCTGGCAGGACCAGGTCATGAGATCGGAAGAGCACACGTCTGAACTCCAGTCA
DNA 2: TGACTGGAGTTCAGACGTGTGCTCTTCCGATCTCATGACCTGGTCCTGCCAGAAGTTTCCTCGACCAGTGCGTACTGAGCACTAGATAGC
RNA: AAUUUCUACUCUUGUAGAUAGGAAACUUCUGGCAGGACC
B17: TACG (dsDNA)
DNA 1: GCTATCTAGTGCTCAGTACGCACTGTACGAGGAAACTTCTGGCAGGACCAGGTCATGAGATCGGAAGAGCACACGTCTGAACTCCAGTCA
DNA 2: TGACTGGAGTTCAGACGTGTGCTCTTCCGATCTCATGACCTGGTCCTGCCAGAAGTTTCCTCGTACAGTGCGTACTGAGCACTAGATAGC
RNA: AAUUUCUACUCUUGUAGAUAGGAAACUUCUGGCAGGACC
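Also: relative affinity from the bound to unbound sequence frequency ratio in Spec-seq.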

In the first test the target is dAsCas12a S542R (Acidaminococcus sp., UniProt U2UMQ6 1-1307, S542R;D908A;E993A;D1235A). The experiment in a line: Spec-seq (native PAGE EMSA with sequencing of bound and unbound); 25 mM Tris-HCl pH 7.4, 150 mM KCl, 5 mM MgCl2, 10% glycerol, 1 mM DTT, 40 ng/uL salmon sperm DNA; 400 nM Cas12a, 480 nM crRNA, 50 nM library, 37 C 1 h; native PAGE at room temperature; high values mean tight binding. Conditions: protein: recombinant. On the technique in general: In EMSA bound probe runs differently from free probe, usually more slowly.
Turning to B1, the binding signal is -8.26 lnKA.
Take B2: the binding signal was -8.28 lnKA.
The same measure, in the same setting: the same measure for B3: -8.68 lnKA; for B4: -8.85 lnKA.
Turning to B5, the binding signal is -8.15 lnKA.
Still for that read-out and setting: the value for B6 was -8.34 lnKA; that for B7 was -8.37 lnKA; that for B8 was -8.47 lnKA.
On the same count and under the same terms, the same measure for B9: -7.41 lnKA; for B10: -5.08 lnKA.
Same read-out and setting: the value for B11 was -8.4 lnKA; that for B12 was -8.78 lnKA; that for B13 was -8.13 lnKA.
For the molecule B14, the binding signal was -8.77 lnKA.
The same measure, in the same setting: the same measure for B15: -7.06 lnKA.
The same measure, in the same setting: the same measure for B16: -6.96 lnKA; for B17: -7.71 lnKA.

Another test concerns the target d-enCas12a (Acidaminococcus sp., UniProt U2UMQ6 1-1307, E174R;S542R;K548R;D908A;E993A;D1235A). The test is described as above. The settings on record: protein: recombinant.
For B1, the binding signal was -4.74 lnKA.
B2: the binding signal was -5.83 lnKA.
The same measure, in the same setting: the same measure for B3: -5.56 lnKA; for B4: -5.77 lnKA; for B5: -4.86 lnKA.
On the same count and under the same terms, the same measure for B6: -4.66 lnKA; for B7: -5.67 lnKA; for B8: -3.7 lnKA.
With B9, the binding signal was -1.33 lnKA.
The same measure, in the same setting: the same measure for B10: -1.42 lnKA; for B11: -5.51 lnKA.
Same read-out and setting: the value for B12 was -5.68 lnKA; that for B13 was -5.91 lnKA; that for B14 was -5.93 lnKA.
Still for that read-out and setting: the value for B15 was -1.02 lnKA; that for B16 was -4.39 lnKA.
B17: the binding signal is -3.12 lnKA.

The target in the next test is d-enCas12a-Ultra (Acidaminococcus sp., UniProt U2UMQ6 1-1307, E174R;S542R;K548R;M537R;F870L;D908A;E993A;D1235A). Described as above. The settings on record: protein: recombinant.
Take B1: the binding signal is -1.64 lnKA.
The same measure, in the same setting: the same measure for B2: -3.32 lnKA.
The same measure, in the same setting: the value for B3 was -3.25 lnKA; that for B4 was -3.46 lnKA.
B5: the binding signal was -1.95 lnKA.
The same measure, in the same setting: the same measure for B6: -2.03 lnKA.
The same measure, in the same setting: the value for B7 was -3.27 lnKA; that for B8 was -0.996 lnKA; that for B9 was -0.355 lnKA.
Same read-out and setting: the same measure for B10: -0.355 lnKA; for B11: -3.07 lnKA.
For the molecule B12, the binding signal was -2.87 lnKA.
For B13, the binding signal is -3.47 lnKA.
Still for that read-out and setting: the same measure for B14: -3.41 lnKA.
On the same count and under the same terms, the same measure for B15: -0.362 lnKA.
The same measure, in the same setting: the same measure for B16: -1.21 lnKA; for B17: -0.852 lnKA.
